Test results reported in PubChem BioAssay (NCATS).
Records with an inconclusive call do not appear. Calls of active or inactive are those of the source. Unless noted, the call rests on the fitted dose curve; in most records, active means well fitted curve in the direction sought with a large enough effect; inconclusive means small, poorly fitted or top-dose-only effect, or another doubt; inactive means no such curve, though single readings can be large; an effect the other way counts as inactive or inconclusive.

Tests used:
[1] = target: Muscarinic acetylcholine receptor M1 (Rattus norvegicus) (UniProt P08482); assay: qHTS Assay for Antagonists of Acetylcholine Muscarinic M1 Receptor: Kinetic Measurement of Intracellular Calcium Response (AID 943); details: M1-expressing cells, kinetic intracellular calcium fluorescence; series mostly up to 35.3 µM;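 further: Fluo-4 calcium signal as peak divided by basal fluorescence over 4 min; nearly all actives have a fitted effect of over 75% in size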
Summary of the method: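 Read-out: peak over basal Fluo-4 fluorescence, kinetic at 1 Hz for 4 min after EC80 carbachol (100 nM final). Rat M1-CHO cells, dye loaded 1 h at 37C, compound added 10 min before agonist.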

[2] = target: Muscarinic acetylcholine receptor M1 (Rattus norvegicus) (UniProt P08482); assay: qHTS Assay for Antagonists of Acetylcholine Muscarinic M1 Receptor: Measurement of IP-One Response (AID 944); details: CHO-M1 cells, IP-One HTRF, antagonist mode; series mostly up to 46.1 µM; further: nearly all actives have a fitted effect of over 75% in size
Summary of the method: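 Read-out: HTRF competition between d2-IP1 and Eu-cryptate anti-IP1 antibody, emission 620 and 665 nm. Stimulus was carbachol, EC80 (200 nM), for 30 min in M1-CHO cells (rat receptor), after 10 min compound pre-treatment.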

[3] = target: Pyruvate kinase (Leishmania mexicana) (UniProt Q27686); assay: qHTS Validation Assay for Inhibitors of Leishmania Mexicana Pyruvate Kinase (AID 945); details: purified L. mexicana pyruvate kinase, enzyme activity, E451W mutant enzyme; series mostly up to 57.5 µM
Summary of the method: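 The enzyme is a highly purified E451W mutant of LmPYK used at 0.2 nM. It converts 0.5 mM PEP and 0.1 mM ADP over 1 h at room temperature; product ATP is quantified by luciferase luminescence relative to DMSO controls.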

[4] = target: Pyruvate kinase PKM (Homo sapiens) (UniProt P14618); assay: qHTS Assay for Activators of Human Muscle Pyruvate Kinase (AID 954; active means well fitted curve in the direction sought with a large enough effect, not every such curve was filed as active); details: purified human muscle pyruvate kinase, luciferase-coupled luminescence, 1 h; series mostly up to 57.5 µM
Summary of the method: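 Screening used highly purified human pyruvate kinase M2 under submaximal activity, with PEP at its Km and ADP below Km. After an hour at room temperature, ATP was read by luciferase luminescence.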

[5] = Confirmation and Secondary Assay for Modulators of Hemoglobin Beta Chain Splicing at IVS2 705 locus (AID 930); details: HeLa EGFP-705 splicing reporter, GFP fluorescence, 48 h; series mostly up to 46.1 µM;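 further: HeLa cells stably expressing the EGFP-705 splicing reporter; GFP fluorescence per well restored by corrected splicing of the IVS2-705 intron in EGFP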
Summary of the method: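 Splice-correction reporter: EGFP cDNA split by beta-globin intron 2 bearing the 705 mutation, stably in HeLa. Compound incubation 2 days, 37C; fluorescent objects 5-250 µm summed per well.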

[6] = Cell Viability - LYMP2-001 (AID 921); details: LYMP2-001 lymphoblastoid cell viability; series mostly up to 92.2 µM; further: nearly all actives have a fitted effect of over 70% in size
Summary of the method: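 Human lymphoblastoid cells (Coriell), 2500 per well, were preincubated 5 hr at 37 C, then exposed to compounds in complete medium for 24 hr at 37 C. Cellular ATP was read by CellTiter-Glo luminescence; AC50 from Hill fits of concentration-response data.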

[7] = MultiTox-Fluor Cytotoxicity Assay - LYMP1-001 - Dead Cells (AID 946); details: LYMP1-001 lymphoblastoid cells, dead-cell protease fluorescence; series mostly up to 92.2 µM
Summary of the method: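 In this qHTS, 15 uM tetraoctylammonium bromide defined 100% and DMSO defined basal activity. Lymphoblastoid cells (LYMP1-001, 2500 per well) received compound for 16 hr at 37 C before a fluorogenic dead-cell substrate readout at 485/520 nm.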

[8] = MultiTox-Fluor Cytotoxicity Assay - LYMP1-001 - Live Cells (AID 947); details: LYMP1-001 lymphoblastoid cells, live-cell protease fluorescence viability; series mostly up to 92.2 µM
[9] = Cell Viability - LYMP1-002 - Assay at 16 hr (AID 948); details: LYMP1-002 lymphoblastoid cell viability; series mostly up to 92.2 µM
Summary of the method: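 Human lymphoblastoid cells (LYMP1-002), 2500/well, were preincubated 5 hr at 37 C, then exposed to compounds for 16 hr at 37 C in complete medium. Cellular ATP was read by CellTiter-Glo luminescence after 30 min at room temperature; AC50 from Hill fits.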

[10] = MultiTox-Fluor Cytotoxicity Assay - LYMP1-002 - Live Cells (AID 955); details: LYMP1-002 lymphoblastoid live-cell protease fluorescence viability; series mostly up to 46.1 µM
Summary of the method: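 LYMP1-002 lymphoblastoid cells; 2500 cells/well; 16 hr compound exposure, 37 C; MultiTox-Fluor reagent 60 min RT; live-cell fluorescence Ex/Em=405/510; qHTS concentration-response, Hill-equation AC50; tetraoctylammonium bromide positive control.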

Measured: outcome

Chain of Muscarinic acetylcholine receptor M1 (Rattus norvegicus) (P08482 whole entry, looked up): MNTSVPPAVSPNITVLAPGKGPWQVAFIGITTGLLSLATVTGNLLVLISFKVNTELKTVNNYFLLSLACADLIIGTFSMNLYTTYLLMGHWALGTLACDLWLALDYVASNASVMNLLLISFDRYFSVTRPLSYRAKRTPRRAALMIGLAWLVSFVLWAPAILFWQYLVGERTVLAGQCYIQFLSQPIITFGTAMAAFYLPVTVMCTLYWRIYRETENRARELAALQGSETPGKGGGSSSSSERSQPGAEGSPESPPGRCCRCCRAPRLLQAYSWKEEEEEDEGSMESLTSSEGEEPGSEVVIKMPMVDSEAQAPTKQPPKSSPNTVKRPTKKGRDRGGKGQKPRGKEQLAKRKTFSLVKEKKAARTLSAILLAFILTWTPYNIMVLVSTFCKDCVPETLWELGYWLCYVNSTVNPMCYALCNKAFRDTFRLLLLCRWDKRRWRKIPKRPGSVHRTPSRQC
Chain of Pyruvate kinase PKM (Homo sapiens) (P14618 whole entry, looked up): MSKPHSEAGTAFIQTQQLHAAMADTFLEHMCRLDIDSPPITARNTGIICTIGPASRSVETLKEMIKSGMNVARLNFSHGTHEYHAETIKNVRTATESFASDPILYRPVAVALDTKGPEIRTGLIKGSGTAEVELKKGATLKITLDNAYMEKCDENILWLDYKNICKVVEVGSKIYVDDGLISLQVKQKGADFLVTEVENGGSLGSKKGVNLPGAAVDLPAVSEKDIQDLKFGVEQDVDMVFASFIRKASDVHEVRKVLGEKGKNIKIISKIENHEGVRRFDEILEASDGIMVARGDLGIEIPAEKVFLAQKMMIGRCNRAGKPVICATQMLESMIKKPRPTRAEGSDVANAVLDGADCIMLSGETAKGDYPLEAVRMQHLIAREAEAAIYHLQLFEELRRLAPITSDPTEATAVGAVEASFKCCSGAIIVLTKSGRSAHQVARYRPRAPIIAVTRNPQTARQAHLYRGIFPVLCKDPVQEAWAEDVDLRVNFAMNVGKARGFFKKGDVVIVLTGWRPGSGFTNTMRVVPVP
Chain of Pyruvate kinase (Leishmania mexicana) (Q27686 2-499 E452W): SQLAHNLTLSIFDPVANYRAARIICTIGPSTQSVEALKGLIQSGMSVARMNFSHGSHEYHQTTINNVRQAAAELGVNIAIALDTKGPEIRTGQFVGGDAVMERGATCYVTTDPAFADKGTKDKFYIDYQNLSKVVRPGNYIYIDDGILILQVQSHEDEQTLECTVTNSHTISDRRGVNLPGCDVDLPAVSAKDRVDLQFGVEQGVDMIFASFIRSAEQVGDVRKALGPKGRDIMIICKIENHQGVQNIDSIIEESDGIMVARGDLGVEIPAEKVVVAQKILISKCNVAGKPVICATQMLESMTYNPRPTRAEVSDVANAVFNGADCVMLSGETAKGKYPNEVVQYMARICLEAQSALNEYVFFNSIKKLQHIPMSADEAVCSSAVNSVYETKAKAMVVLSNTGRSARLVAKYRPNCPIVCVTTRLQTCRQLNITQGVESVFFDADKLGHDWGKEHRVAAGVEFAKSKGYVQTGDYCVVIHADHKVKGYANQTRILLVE

CC(C)C[C@H](NC(=O)[C@@H]1O[C@H]1C(=O)O)C(=O)NCCCCN=C(N)N
inactive: [1] | [2] | [3] | [4]

CCOC(=O)C(CCc1ccccc1)NC(C)C(=O)N1Cc2ccccc2CC1C(=O)O (stereo not given)
inactive: [5]

C=C1C[C@]23C[C@@]1(O)CC[C@H]2[C@@]12C=C[C@H](O)[C@@](C)(C(=O)O1)[C@H]2[C@@H]3C(=O)O
inactive: [6] | [7] | [8] | [9] | [10]

C[C@]1(C2CCCC2)Cc2cc(OCC(=O)O)c(Cl)c(Cl)c2C1=O
inactive: [1] | [2] | [3] | [4]

COc1ccc(CCC(=O)c2c(O)cc(O[C@@H]3O[C@H](CO)[C@@H](O)[C@H](O)[C@H]3O[C@@H]3O[C@@H](C)[C@H](O)[C@@H](O)[C@H]3O)cc2O)cc1O
inactive: [6] | [7] | [8] | [9] | [10]

O=C(/C=C/C=C/c1ccc2c(c1)OCO2)N1CCCCC1
inactive: [5]
